24 compounds from PubChem BioAssay (NCATS) can be followed below.

Structures are written as SMILES. Records with an inconclusive call do not appear. Entries that show only a call come without a potency. Values without a mark were called inactive. Calls of active or inactive are those of the source. Calls come from the whole dose curve; as a rule, active = well fitted cell-killing curve with a large enough effect; inconclusive = small, poorly fitted or top-dose-only effect, or effect the other way; inactive = flat fitted curve, though single readings scatter.
Potency is the fitted concentration of half-maximal effect.

The test has as its system SKOV3. Nature of the test: Primary qHTS to identify gynecologic anti-cancer compounds using libraries of approved drugs and bioactive compounds (AID 1345084). Note: nearly all actives have a fitted effect of over 55% in size. Particulars: Gynecologic cancer cell panel viability, ATPlite luminescence, 48 h; series mostly up to 57.5 µM. An outline of the steps:
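Cell viability after 48 h drug treatment, ATPlite luminescence readout; five doses.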
As to `CN[C@@H]1[C@@H](O)[C@@H](O[C@@H]2[C@@H](O)[C@H](O[C@H]3O[C@@H]([C@@H](C)NC)CC[C@H]3N)[C@@H](N)C[C@H]2N)OC[C@]1(C)O`, the Potency entry is “inactive”.
Same read-out and setting: next, `C[N+]1(C)[C@@H]2CC[C@H]1CC(OC(=O)C(O)c1ccccc1)C2` (some centres undefined): “inactive”; `CCNC(=O)[C@@H]1CCCN1C(=O)[C@H](CCCN=C(N)N)NC(=O)[C@H](CC(C)C)NC(=O)[C@@H](CC(C)C)NC(=O)[C@H](Cc1ccc(O)cc1)NC(=O)[C@H](CO)NC(=O)[C@H](Cc1c[nH]c2ccccc12)NC(=O)[C@H](Cc1cnc[nH]1)NC(=O)[C@@H]1CCC(=O)N1`: “inactive”.
Turning to `CC(CCC1(O)OC2CC3C4CC=C5CC(O[C@@H]6O[C@H](CO)[C@@H](O[C@@H]7O[C@H](CO)[C@@H](O)[C@H](O)[C@H]7O)[C@H](O)[C@H]6O[C@@H]6O[C@@H](C)[C@H](O)[C@@H](O)[C@H]6O)CCC5(C)C4CCC3(C)C2C1C)CO[C@@H]1O[C@H](CO)[C@@H](O)[C@H](O)[C@H]1O` (some centres undefined), the activity change, negative = cytotoxicity is -2.2% [at 11.6 µM].
Take `Cn1c(NC[C@@H](N)Cc2ccccc2)nc(-c2ccncc2)c(-c2ccc3ccccc3c2)c1=O`: the Potency result is “inactive”.
For `COc1ccc(NS(=O)(=O)c2sc3ccc(Cl)cc3c2C)cc1N1CCNCC1`, the Potency result was “inactive”.
Still for that read-out and setting: then `CCCCc1nc(Cl)c(CO)n1Cc1ccc(-c2ccccc2-c2nnn[nH]2)cc1`, with “inactive”; and `Cc1nnsc1C(=O)Nc1ccc(-n2nc(C(F)(F)F)cc2C(F)(F)F)cc1`, with “inactive”; and `Cc1cc(C)c(NC(=O)N(Cc2ccc3c(c2)Cc2ccccc2-3)C2CCCCCC2)c(C)c1`, with “inactive”.
Same read-out and setting: then `Fc1ccccc1CNCc1ccc(-c2ccnc3[nH]ccc23)cc1`, with “inactive”; and `CN(Cc1ccc(C(=O)O)cc1)c1ccc(OCc2c(-c3c(Cl)cccc3Cl)noc2C2CC2)nc1C(F)(F)F`, with “inactive”; and `Cc1nc(C)c2c(n1)N(Cc1ccc(-c3ccccc3-c3nn[nH]n3)cc1)C(=O)CC2`, with “inactive”.
Turning to `N#C[C@@H]1C[C@@H]2C[C@@H]2N1C(=O)[C@@H](N)C12CC3CC(CC(O)(C3)C1)C2`, the Potency entry is “inactive”.
As for `CS(=O)(=O)c1ccc(-c2cn3ccccc3n2)cc1`, the Potency was 8.91 µM (active).
For the compound `CCCCOc1ccc(-c2cncc(C(=O)NCc3cccnc3N3CCOCC3)c2)cc1Cl`, the Potency result is “inactive”.
Take `CC[C@H]1OC(=O)[C@H](C)[C@@H](O[C@H]2C[C@@](C)(OC)[C@@H](O)[C@H](C)O2)[C@H](C)[C@@H](O[C@@H]2O[C@H](C)C[C@H](N(C)C)[C@H]2O)[C@](C)(O)C[C@@H](C)/C(=N/OCOCCOC)[C@H](C)[C@@H](O)[C@]1(C)O`: the Potency result is “inactive”.
For `C[C@@H](O[C@H]1OCCN(Cc2n[nH]nc2CN(C)C)[C@H]1c1ccc(F)cc1)c1cc(C(F)(F)F)cc(C(F)(F)F)c1`, the Potency result was “inactive”.
Same read-out and setting: next, `Cc1cc(CN)cc(C)c1NC(=O)c1ccc(-c2cc(Cl)ccc2Cl)o1`: “inactive”; `CC(=O)N1CCN([C@H]2CCN(C(=O)N(C)[C@H](C)c3cc(C(F)(F)F)cc(C(F)(F)F)c3)[C@@H](c3ccc(F)cc3C)C2)CC1`: “inactive”; `Cc1cc(C)c(-c2csc(NC(=O)c3ccccc3)n2)c(C)c1`: 25.1 µM (active).
On to `COc1c(N2CC3CCCNC3C2)c(F)cc2c(=O)c(C(=O)O)cn(C3CC3)c12` (centres undefined), for which the Potency result is “inactive”.
With `CN(CC(=O)N(Cc1ccc(C2CCCCC2)cc1)c1ccc(C(=O)O)cc1)S(=O)(=O)c1c(F)c(F)c(F)c(F)c1F`, the Potency was 31.6 µM (active).
On the same count and under the same terms, then `CO[C@@H]1[C@@H](O[C@H]2O[C@@H](C)[C@H](O[C@@H]3C[C@](C)(O)[C@H](O)[C@@H](C)O3)[C@@H](N(C)C)[C@@H]2O)[C@@H](CC=O)C[C@@H](C)[C@@H](O[C@H]2CC[C@H](N(C)C)[C@H](C)O2)/C=C/C=C/C[C@@H](C)OC(=O)C[C@H]1O`, with “inactive”; and `Cc1ccn(-c2cc(Cl)ccc2[C@@H](Oc2cc(-c3ccc(C[C@H](N)C(=O)O)cc3)nc(N)n2)C(F)(F)F)n1`, with “inactive”.
